Sampled rows, rich in hits. Any-hit rate of the full collection: about 1.1%.
HTR5A ag ctr: counter-screen for OPRM1-OPRD1 agonists: human HTR5A agonism | P47898 | HTR5A agonist assay, luminescence, cell-based | activation, % at 9.3 µM | hit rate 0.61% among 340,000 | AID 504692; in the data active means activation mostly above about 9.5%, no sharp cut-off; inactive means mostly below about 7.6%;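 further: 0% = cells with vehicle only and 100% = reference agonist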
Bfl-1 A1 inh: inhibitors of the anti-apoptotic protein A1, read as caspase activation | MEF A1-2A-BIM cells, Caspase-Glo 3/7 luminescence, 3 h; percent of clofoctol response, vehicle zero | caspase activation, % (test concentration not listed) | hit rate 0.066% among 330,000 | AID 2462;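 active means over half of replicate activation scores above 10%, or exactly half above 10 with the replicate mean above 10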
HTR5A inv ag: counter-screen for OPRM1-OPRD1 inverse agonists: human HTR5A inverse agonism; P47898; HTR5A cell line, luminescence; inhibition, % at 9.3 µM; hit rate 0.083% among 340,000; in the data active means inhibition mostly above about 23%, no sharp cut-off; inactive means mostly below about 18%;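 further: 0% = cells with DMSO and 100% = no-cell wells with DMSO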
OPRM1-OPRD1 ag: OPRM1-OPRD1 heterodimerization agonism; AID 504326; activation, % at 9.3 µM; hit rate 0.3% among 340,000; cells, luminescence;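 further: 0% = vehicle-treated cells and 100% = reference agonist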
Target sequence (P35372 whole entry, looked up): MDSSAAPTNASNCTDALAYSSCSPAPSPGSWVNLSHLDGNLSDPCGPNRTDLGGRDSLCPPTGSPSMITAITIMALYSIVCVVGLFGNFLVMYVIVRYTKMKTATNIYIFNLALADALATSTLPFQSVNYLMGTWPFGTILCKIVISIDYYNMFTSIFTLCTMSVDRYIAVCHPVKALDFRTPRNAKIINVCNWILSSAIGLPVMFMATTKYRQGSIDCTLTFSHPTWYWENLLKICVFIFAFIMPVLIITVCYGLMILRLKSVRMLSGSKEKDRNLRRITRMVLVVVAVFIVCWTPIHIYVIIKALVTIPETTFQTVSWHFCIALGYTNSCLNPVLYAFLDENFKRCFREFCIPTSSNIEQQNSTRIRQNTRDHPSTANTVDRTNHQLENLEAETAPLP
Target sequence (P41143 whole entry, looked up): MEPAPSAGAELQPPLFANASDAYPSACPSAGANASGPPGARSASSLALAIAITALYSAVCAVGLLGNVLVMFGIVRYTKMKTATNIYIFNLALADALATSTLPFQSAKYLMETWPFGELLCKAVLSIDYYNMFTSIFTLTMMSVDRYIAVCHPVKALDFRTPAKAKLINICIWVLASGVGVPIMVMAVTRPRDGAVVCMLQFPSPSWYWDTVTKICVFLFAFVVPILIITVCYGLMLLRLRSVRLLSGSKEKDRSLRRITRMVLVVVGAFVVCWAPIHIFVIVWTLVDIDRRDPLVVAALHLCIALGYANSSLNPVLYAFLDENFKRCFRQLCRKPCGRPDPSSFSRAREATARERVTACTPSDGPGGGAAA
MOR-DOR inv ag: mu-delta opioid heterodimer inverse agonism; cell-based MOR-DOR heterodimer luminescence; inhibition, % at 9.3 µM; hit rate 0.21% among 340,000; AID 504357; in the data active means inhibition above about 22%, passing the limit was not always enough;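 further: 0% = cells with DMSO and 100% = wells without cells with DMSO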
OPRM1-D1 ag cf: OPRM1-OPRD1 heterodimer agonism, confirmation | shares compounds with OPRM1-OPRD1 ag | cells, MOR-DOR heterodimerization, luminescence complementation | hit rate 45% among 830 | AID 504904 | activation, % at 9.3 µM;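 further: 0% = vehicle-treated cells and 100% = reference agonist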
HTR5A ag counter: HTR5A agonism, opioid heterodimer counter-screen; hit rate 8% among 830; shares compounds with OPRM1-OPRD1 ag; HTR5A agonist counterscreen, cell luminescence; activation, % at 9.3 µM; in the data active means activation above about 17%;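 further: 0% = vehicle-treated cells and 100% = reference agonist response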
Active calls of the source: *. Unless noted, no stated cut-off is given here; in the data, active means activation above about 18%; inactive means the rest.

O=[N+]([O-])c1ccc(/C=N/Nc2nc(NCc3ccccc3)nc(N3CCOCC3)n2)cc1 was read as HTR5A ag ctr -4, Bfl-1 A1 inh 3, HTR5A inv ag 9, OPRM1-OPRD1 ag 3 and MOR-DOR inv ag -14.
`Cc1ccn2cc(-c3cc4ccccc4oc3=O)nc2c1` gave HTR5A ag ctr 0, HTR5A inv ag -17, OPRM1-OPRD1 ag 20*, MOR-DOR inv ag -102, OPRM1-D1 ag cf 12 and HTR5A ag counter 5.
`COc1cc(CNC(C)c2ccccc2)cc(Br)c1OCc1ccc(F)cc1` (centres undefined) gave HTR5A ag ctr 0, Bfl-1 A1 inh 1, HTR5A inv ag -1, OPRM1-OPRD1 ag 21*, MOR-DOR inv ag -100, OPRM1-D1 ag cf 16 and HTR5A ag counter 5.
CC1(C)CC(=O)C(C2(O)C(=O)N(Cc3ccccc3)c3ccccc32)CO1 (centres undefined) was read as HTR5A ag ctr -7, Bfl-1 A1 inh 0, HTR5A inv ag 18, OPRM1-OPRD1 ag -6 and MOR-DOR inv ag 29.
Cc1nc2cc(NC(=O)c3ccc([N+](=O)[O-])s3)ccc2s1 was read as HTR5A ag ctr 9, Bfl-1 A1 inh -3, HTR5A inv ag -18, OPRM1-OPRD1 ag 30*, MOR-DOR inv ag -161, OPRM1-D1 ag cf 1 and HTR5A ag counter 6.
`CCCCN1C(=O)c2ccc(C(=O)NCc3ccco3)cc2C1=O` gave HTR5A ag ctr -1, Bfl-1 A1 inh -2, HTR5A inv ag 20, OPRM1-OPRD1 ag -2 and MOR-DOR inv ag 13.
`O=C(Nc1ccccc1N1CCOCC1)c1ccc2nc[nH]c2c1` gave HTR5A ag ctr 2, HTR5A inv ag -5, OPRM1-OPRD1 ag 19*, MOR-DOR inv ag -88, OPRM1-D1 ag cf 16 and HTR5A ag counter 2.
OCC1(CCc2ccccc2)CCN(Cc2ccccc2Cl)CC1 was read as HTR5A ag ctr -4, Bfl-1 A1 inh 2, HTR5A inv ag 11, OPRM1-OPRD1 ag 55*, MOR-DOR inv ag -260, OPRM1-D1 ag cf 86* and HTR5A ag counter 2.
For Cc1cc(F)c(F)c(C(=O)N2C(C)CCCC2C)c1Cl (centres undefined) the results were HTR5A ag ctr 7, Bfl-1 A1 inh 0, HTR5A inv ag -7, OPRM1-OPRD1 ag 2 and MOR-DOR inv ag -8.
`COc1ccc2[nH]cc(CCNS(=O)(=O)c3ccc(NC(C)=O)cc3)c2c1` gave Bfl-1 A1 inh 0.
Cc1ccc(C(NC(=O)Nc2ccccn2)C(Cl)(Cl)Cl)cc1F (centres undefined) was read as HTR5A ag ctr 12*, Bfl-1 A1 inh -1, HTR5A inv ag -16, OPRM1-OPRD1 ag 6 and MOR-DOR inv ag -51.
`O=C(CSC1CN(C(c2ccccc2)c2ccccc2)C1)N/N=C/c1ccccc1` gave HTR5A ag ctr 0, Bfl-1 A1 inh 0, HTR5A inv ag 10, OPRM1-OPRD1 ag 0 and MOR-DOR inv ag -1.
`OC(CNCCC(c1ccccc1)c1ccccc1)COc1ccccc1` (centres undefined) gave HTR5A ag ctr 0, Bfl-1 A1 inh -1, HTR5A inv ag -48, OPRM1-OPRD1 ag 22*, MOR-DOR inv ag -105, OPRM1-D1 ag cf 38* and HTR5A ag counter 6.
For COc1cccc(N2CCN(C(C)C(=O)NC34CC5CC(CC(C5)C3)C4)CC2)c1 (centres undefined) the results were HTR5A ag ctr -2, Bfl-1 A1 inh 0, HTR5A inv ag 7, OPRM1-OPRD1 ag 6 and MOR-DOR inv ag -47.
Screening Cc1c(CN2CCC(n3nccc3NC(=O)C3CC3)CC2)[nH]c2ccccc12 returned HTR5A ag ctr 7, Bfl-1 A1 inh -1, HTR5A inv ag 12, OPRM1-OPRD1 ag 45*, MOR-DOR inv ag -242, OPRM1-D1 ag cf 1 and HTR5A ag counter 31*.
CCc1noc(C)c1C(=O)NNC(=O)COc1cc(C)ccc1C was read as HTR5A ag ctr -5, Bfl-1 A1 inh 3, HTR5A inv ag 13, OPRM1-OPRD1 ag -1 and MOR-DOR inv ag 4.

Source: PubChem BioAssay
